Sampled rows, rich in hits. Any-hit rate of the full collection: about 4.7%.
D1 antagonist = human D1 dopamine receptor antagonism; activity change, negative = inhibition, % at 10 µM; hit rate 3.2% among 360,000; AID 504652; P21728; HEK293 TREx D1 cells, calcium flux, dopamine EC80; active compounds read low; in the data active = activity change below about -30%
Target sequence (P21728 whole entry, looked up): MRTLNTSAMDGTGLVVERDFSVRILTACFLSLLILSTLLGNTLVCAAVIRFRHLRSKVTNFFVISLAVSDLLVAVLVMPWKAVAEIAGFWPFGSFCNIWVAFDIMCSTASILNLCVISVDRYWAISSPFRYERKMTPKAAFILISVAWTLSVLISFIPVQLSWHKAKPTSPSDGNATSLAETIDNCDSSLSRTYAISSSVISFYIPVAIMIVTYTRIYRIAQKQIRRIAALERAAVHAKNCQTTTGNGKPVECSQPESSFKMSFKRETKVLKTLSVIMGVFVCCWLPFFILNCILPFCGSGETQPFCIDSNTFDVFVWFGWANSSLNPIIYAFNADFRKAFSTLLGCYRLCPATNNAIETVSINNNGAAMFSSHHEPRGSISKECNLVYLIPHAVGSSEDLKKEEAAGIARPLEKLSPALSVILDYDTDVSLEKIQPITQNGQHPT
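Kinetic fluorescence of a calcium dye serves as the read-out. D1-expressing Hek293 Trex cells, induced overnight at 30 C, are exposed to compound for 180 s before an EC80 dopamine addition, then read 180 s further.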
D1 PAM = human D1 dopamine receptor positive modulation | P21728 | HEK293 TREx D1 cells, calcium flux, dopamine EC20 potentiation | potentiation, % at 10 µM | hit rate 0.036% among 360,000 | AID 504651; in the data active = potentiation above about 30%
TRHR ag = agonists of human TRH receptor. TRHR cells, calcium flux fluo-8, FDSS agonist mode. hit rate 0.18% among 360,000. AID 493084. activation, % at 2 µM
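TRHR-expressing cells loaded with fluo-8 calcium dye; 23 nL library compound pin-transferred, kinetic FDSS fluorescence (Ex 480/Em 530) recorded about 180 s for agonist-induced calcium release, before a 10 nM TRH EC20 addition for potentiator mode.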
D1 ag = human D1 receptor agonism. P21728. activation, % at 2 µM. HEK293 T-REx D1 cells, calcium flux, agonist mode. hit rate 1% among 360,000
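Agonism was scored from calcium flux recorded over 180 s (1 read/s) after pintool compound addition, following a 10-cycle baseline. Cells were inducible force-coupled HEK293 TREx D1, plated overnight at 30 C and loaded with no-wash calcium dye.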
TRHR PAM = TRH receptor (human) allosteric enhancement. P34981. TRHR cells, fluo-8 calcium fluorescence, EC20 TRH enhancement. enhancement, % at 2 µM. hit rate 0.66% among 360,000; in the data active = enhancement above about 30%
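Enhancer read-out: after compound pinning and an initial kinetic agonist-mode read, an EC20 of TRH (10 nM final) was injected and fluo-8 calcium signal (Ex 480/Em 530) followed at 1 s/cycle for 100 cycles in TRHR-expressing cells.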
A number is an active result; – = inactive; · = no result shown; ! = a repeat was not active. Cut-off read from the data, not from the text of the source, unless noted: active = activation above about 30%; inactive = the rest.

SMILES	D1 antagonist	D1 PAM	TRHR ag	D1 ag	TRHR PAM
COc1ccc([C@H]2CC(=O)C=C(c3cccc(OC(F)(F)F)c3)C2)cc1	-30	–	–	–	–
COc1cn(CC(=O)Nc2cc(C)cc(C)c2)c(CN2CCCCC2)cc1=O	–	–	–	–	–
O=C(CN1CCCN(S(=O)(=O)c2ccc(F)cc2)CC1)Nc1cccc(F)c1	–	–	–	–	–
Oc1ccc2c(c1)C1CCCC1(N1CCOCC1)O2 (stereo not given)	–	–	–	–	–
Cc1cc(NC2CCCCC2)nc(NCc2ccccc2)n1	–	–	–	55	–
CCc1ccc(/C=C/C(=O)c2ccc(S(=O)(=O)N(C)C)cc2)cc1	-62	–	–	50	–
Cc1nc2c(C(=O)NCCc3ccccc3)cnn2c(C)c1Cc1c(F)cccc1Cl	–	–	–	–	–
COc1ccc(-c2nn(-c3ccccc3)cc2C(=O)Nc2ccc(C(=O)O)cc2)cc1	–	–	–	–	–
NC(=O)c1nsc(C(=O)N(CC(=O)NC2CCCC2)c2cnc3ccccc3c2)c1N	–	–	–	–	–
CCOC(=O)C1(CCCc2ccccc2)CCN(CCCn2cccn2)CC1	–	–	–	37	–
NC(=O)C1CCN(CC(O)COc2ccc(-c3ccccc3)cc2)CC1 (stereo not given)	–	–	–	–	–
Cc1cc(O)ccc1C1(c2ccc(O)cc2C)OC(=O)c2ccccc21	–	–	–	–	–
CCc1ccc(NC(=O)c2cc3c([nH]c2=O)CC(C)(C)CC3=O)cc1	–	–	–	–	–
CC(C)(C)C(=O)NC(=S)NNC(=O)c1ccc(-c2ccccc2)cc1	·	–	58	262	–
CCN(CC)C(=O)CC(c1ccc2c(c1)OCO2)c1c(OC)cc(OC)c2ccc(=O)oc12 (stereo not given)	-38	–	–	–	–
CN1CCN(c2ccc(Cl)cc2NC(=O)c2cccc(S(=O)(=O)N(C)C)c2)CC1	–	–	–	41.1	–
Cc1ccc(-n2nnnc2SCC(=O)Nc2ccc(N3CCN(C)CC3)cc2)c(C)c1	-60.5	–	–	–	–
Cc1ccccc1NS(=O)(=O)c1ccc2[nH]cc(C(=O)NC3CCCCC3)c(=O)c2c1	-43	–	–	–	–
COc1cc(/C=C2\SC(=Nc3ccccc3)N(Cc3ccco3)C2=O)ccc1OC(C)C(=O)O (stereo not given)	–	–	–	–	–
Cc1ccc(S(=O)(=O)NCc2csc(C)n2)cc1	–	–	–	–	–
CCOc1ccc(NC(=O)CCc2c(C)nc3c(-c4ccccc4)c(C)nn3c2C)cc1	–	–	–	–	48
COc1ccccc1N1CCN(CCCNC(=O)Cn2ncc3c([nH]c4ccccc43)c2=O)CC1	–	–	–	–	32!
O=C1C2C(c3ccccc3)=NN(c3ccccc3)C2C(=O)N1c1ccccc1 (stereo not given)	–	–	–	–	–
COc1ccc(CCNC(=O)c2ccc3c(c2)N(Cc2ccccc2Cl)C(=O)c2ccccc2S3)cc1OC	–	–	–	–	–
Cc1cc(OCC(=O)Nc2ccccc2C)no1	–	–	–	–	–
SMILES	D1 antagonist	D1 PAM	TRHR ag	D1 ag	TRHR PAM
COc1ccc(Cn2cc(S(=O)(=O)c3ccc(Cl)cc3)c(=O)c3cc4c(cc32)OCO4)cc1	-42	–	–	–	–
Cc1ccc(Cl)cc1NC(=O)Cn1c(=O)oc2cc(S(=O)(=O)N3CCCC3)ccc21	–	–	–	–	–
COc1cccc(N(C(=O)Cn2nnc3ccccc32)C(C(=O)NCc2ccco2)c2cccnc2)c1 (stereo not given)	–	–	–	–	–
O=C(C1CCN(S(=O)(=O)c2cccnc2)CC1)N1CCN(c2cccc(Cl)c2)CC1	-83	–	–	–	–
COc1ccc(CCNC(=S)N2CCN(S(=O)(=O)c3ccc(C)cc3)CC2)cc1	–	–	–	–	–
COc1ccccc1C(=O)NCCSc1c(C)[nH]c2ccccc12	–	–	–	–	–
O=C(/C=C/c1cccc(OCc2ccccc2)c1)c1cccnc1	-37	–	–	–	–
Cc1ccc(/C=N/N2CCCCC2)o1	–	–	–	–	–
CCOc1ccc(CC(=O)NCc2ccc3c(c2)CCN3C(C)=O)cc1OCC	–	–	–	–	–
Cn1c(=O)c(NCCO)c2c3c(cccc31)C(=O)c1ccccc1-2	-41.9	–	268.9	441.8	–
CCOc1cc2c(cc1OCC)C(CC(=O)O)N(C(=O)Nc1ccc(Br)c(C)c1)CC2 (stereo not given)	–	–	–	–	–
COc1ccc(N/C(=N/c2nc(C)cc(C)n2)NC(=O)c2ccccc2)cc1	-59	–	–	–	–

Screening results: PubChem, National Center for Advancing Translational Sciences (NCATS)
